Compound activity from PubChem.
SMN2 splice enh: qHTS Assay for Enhancers of SMN2 Splice Variant Expression; HEK293 SMN2-luciferase splicing reporter, luminescence, 30-36 h; Potency, µM (doses to about 46.1 µM), for the others: at the top dose activity change, positive = activation, actives largely listed as activators; actives 2.8% (n = 210,000); AID 1458, 2008; note: % of control where 0% means no effect; nearly all actives have a fitted effect of over 55% in size
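HEK293 cells carry an SMN2 minigene-luciferase reporter in which exon 7 inclusion puts luciferase in frame. Cells were seeded at 2000 cells/well, attached for 10-12 hours, then exposed to compounds for 30-36 hours at 37C before ONE-Glo luminescence.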
Rab9 prom act: qHTS Assay for Rab9 Promoter Activators | Huh7 Rab9 promoter-luciferase reporter, luminescence, 24 h | Potency, µM (series often up to 9.22 µM), for the others: top-dose activation, negative = inhibition, usual class: activators | actives 2.8% (n = 320,000) | AID 485297, 2010; note: % of control where 0% means no effect; nearly all actives have a fitted effect of over 60% in size
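Luciferase signal after 10 min detection reagent at ambient indicates Rab9 promoter upregulation; stably transfected Huh7 cells were treated 24 h with compound in DMSO at 37 °C, 5% CO2.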
NPC1 prom act: qHTS Assay for NPC1 Promoter Activators. actives 2.4% (n = 320,000). Potency, µM (doses to about 9.22 µM), without a hit: at the top dose activation, hits mostly activators. Huh7 NPC1 promoter luciferase reporter, 24 h; note: % of control where 0% means no effect; nearly all actives have a fitted effect of over 60% in size
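Luciferase expression driven by the NPC1 promoter was measured in stably transfected Huh7 cells after a 24 h compound incubation, using a luciferase reagent and a luminescence read.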
ELG1 genotox: qHTS screen for small molecules that induce genotoxicity in human embryonic kidney (HEK293T) cells expressing luciferase-tagged ELG1; HEK293T ELG1-luciferase reporter, luminescence, 16 h; Potency, µM (titrated, usually from 46 µM), for inactives: top-dose activity change, positive = activation, hits mostly activators; actives 1.3% (n = 330,000); AID 504466, 2011; note: % of control where 0% means no effect; nearly all actives have a fitted effect of over 60% in size
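HEK293T cells expressing luciferase-tagged ELG1 were treated with compound or DMSO for 16 hr at 37°C. Luciferase activity was then read after 30 min with ONE-Glo at room temperature; rising signal flags genetic stress.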
p53 reactivation: qHTS assay for re-activators of p53 using a Luc reporter; H1299 p53-A138V BP100-luciferase reporter, luminescence, 24 h; Potency, µM (highest dose often 92.2 µM), without a hit: at the highest dose activity change, positive = activation, hits mostly activators; actives 0.063% (n = 320,000); AID 504706, 2011; note: % of control where 0% means no effect; nearly all actives have a fitted effect of over 45% in size
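p53-null H1299 cells stably carrying temperature-sensitive p53-A138V and a BP100-luciferase reporter were pinned with compounds (4-point, 1:5 series) and held 24 hrs at 37 deg C. Luminescence was read 10 min after detection reagent.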
FLuc modulator: qHTS profiling assay for firefly luciferase inhibitor/activator using purifed enzyme and Km concentrations of substrates (counterscreen for miR-21 project) | Luciferin 4-monooxygenase (Photinus pyralis), P08659 | purified FLuc, Km substrates, luminescence inhibition | Potency, µM (doses to about 57.5 µM), without a hit: at the highest dose activity change, negative = inhibition, most hits filed as inhibitors | actives 6.9% (n = 360,000);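 note: plate controls were vehicle for no effect and reference inhibitor for full effect; nearly all actives have a fitted effect of over 55% in size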
Target sequence (P08659 whole entry, looked up): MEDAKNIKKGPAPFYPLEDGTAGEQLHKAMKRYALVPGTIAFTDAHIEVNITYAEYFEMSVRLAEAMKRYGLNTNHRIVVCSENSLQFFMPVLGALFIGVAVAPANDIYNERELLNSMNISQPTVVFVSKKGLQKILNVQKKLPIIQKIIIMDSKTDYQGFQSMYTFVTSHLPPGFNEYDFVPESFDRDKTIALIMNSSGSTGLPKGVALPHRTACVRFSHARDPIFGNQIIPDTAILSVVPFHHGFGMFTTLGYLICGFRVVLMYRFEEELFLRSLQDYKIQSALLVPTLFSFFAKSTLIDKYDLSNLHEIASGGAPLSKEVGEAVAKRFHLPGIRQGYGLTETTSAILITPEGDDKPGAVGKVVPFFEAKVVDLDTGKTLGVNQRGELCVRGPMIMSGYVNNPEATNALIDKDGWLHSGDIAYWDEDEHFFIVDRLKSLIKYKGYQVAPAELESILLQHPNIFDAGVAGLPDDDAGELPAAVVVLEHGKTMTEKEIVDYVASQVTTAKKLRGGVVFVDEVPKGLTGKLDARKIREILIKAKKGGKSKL
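Purified P. pyralis luciferase (10nM final) with 10uM D-luciferin and 10uM ATP (Km levels) in 50mM Tris acetate pH 7.5, 10mM Mg acetate, 0.01% Tween-20, 0.05% BSA; qHTS 6-point titration, ~60 µM downward; luminescence read.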
The depositor's hits bear a star. Most compounds without a hit are left out; they make up all but 7.3% or so of the library. Calls come from the whole dose curve; as a rule, active = well fitted curve in the direction sought with a large enough effect; inconclusive = small, poorly fitted or top-dose-only effect, or another doubt; inactive = no such curve, though single readings can be large; an effect the other way counts as inactive or inconclusive. Potency is the fitted concentration of half-maximal effect.

CCCC(=O)Nc1ccc2oc(-c3cccnc3)nc2c1 was read as SMN2 splice enh inconclusive, Rab9 prom act 29%, NPC1 prom act 25%, ELG1 genotox 12%, p53 reactivation 18% and FLuc modulator inconclusive.
Screening O=C(Cc1cccs1)Nc1ccc(F)cc1F returned Rab9 prom act -5%, NPC1 prom act -3%, ELG1 genotox -3%, p53 reactivation 20% and FLuc modulator 2%.
Screening CC(C)(C)c1ccc(NC(=O)C2=CN3CCS(=O)(=O)N=C3C=C2)cc1 returned Rab9 prom act 0%, NPC1 prom act 0%, ELG1 genotox 0%, p53 reactivation -4% and FLuc modulator 15µM*.
COc1ccc(-c2csc(NC(=O)c3c(OC)cccc3OC)n2)cc1 was read as Rab9 prom act 0%, NPC1 prom act -2%, ELG1 genotox 2%, p53 reactivation -3% and FLuc modulator 0%.
For Clc1ccc(-c2cnnc(-c3ccccn3)n2)cc1 the results were ELG1 genotox 21µM* and p53 reactivation inconclusive.
Screening CCc1ccc(Oc2c(C(F)(F)F)oc3c(CN4CCC(C)CC4)c(O)ccc3c2=O)cc1 returned SMN2 splice enh -8% and FLuc modulator 2%.
Screening CC(C)c1ccc(NS(=O)(=O)c2ccc3[nH]cc(C(=O)NCC4CCCO4)c(=O)c3c2)cc1 (stereo unspecified) returned SMN2 splice enh -29% and FLuc modulator inconclusive.
Cc1ccc2c(c1)C=CC(C#N)N2C(=O)c1ccccc1 (stereo unspecified) was read as SMN2 splice enh 6.3µM*, Rab9 prom act -18%, NPC1 prom act -17%, ELG1 genotox 9%, p53 reactivation -5% and FLuc modulator -7%.
For CCCCOc1ncnc2c1[nH]c1ccc(OCC)cc12 the results were SMN2 splice enh -20%, Rab9 prom act -16%, NPC1 prom act -2%, ELG1 genotox -1%, p53 reactivation -4% and FLuc modulator -2%.
Screening O=C(c1cc(-c2ccc(Cl)c(Cl)c2)on1)N1CCN(c2ccccc2)CC1 returned SMN2 splice enh -2%, Rab9 prom act 1%, NPC1 prom act -6%, ELG1 genotox 8%, p53 reactivation inconclusive and FLuc modulator inconclusive.
NC(=O)N/N=C/c1ccc2cccc(OCc3ccccc3)c2n1 was read as Rab9 prom act 1%, NPC1 prom act -1%, ELG1 genotox 7%, p53 reactivation -7% and FLuc modulator 19µM*.
Screening COc1ccc(N2CCN(C(=O)c3cccc(NC(=O)c4nsc5ccccc45)c3)CC2)cc1 returned FLuc modulator 9.5µM*.
`Cc1ccc2c(c1)-c1nc(-c3ccccc3)cc(-c3ccccc3)c1CO2` gave SMN2 splice enh -9% and FLuc modulator -1%.
CS(=O)(=O)C1=NSC2=NC(=O)/C(=C\c3ccc(OC(=O)c4ccco4)cc3)C(=N)N21 was read as Rab9 prom act 17%, NPC1 prom act 8%, ELG1 genotox -3%, p53 reactivation 14% and FLuc modulator 24µM*.
For N#Cc1cc2ccccc2nc1N the results were SMN2 splice enh 7%, Rab9 prom act 10%, NPC1 prom act 0%, ELG1 genotox 4%, p53 reactivation 3% and FLuc modulator -5%.
Screening O=C(NC(=S)Nc1ccc(N2CCOCC2)c(Cl)c1)c1cccs1 returned SMN2 splice enh -9%, Rab9 prom act inconclusive, NPC1 prom act inconclusive, ELG1 genotox 3%, p53 reactivation -9% and FLuc modulator 19µM*.
